{
  "source": "the supplement of paper PMC10338343",
  "note": "± gives the standard deviation.",
  "data": [
    {"tested_on": "MILI (PIWIL2) piRISC loaded with piRNA #1 (26 nt)", "assay": "pre-steady-state target cleavage rate (min^-1); guide: piRNA #1 5'p-UGAGGUAGUAGGUUGUAUAGUAUCCA; MIWI and MILI are mouse PIWI proteins and EfPiwi is from a freshwater sponge; tags in brackets are library labels; higher = faster piRNA-guided slicing of the target", "settings": "auxiliary factor: 500 nM mouse GTSF1", "procedure,_shortened": "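Cleave-'n-Seq used a transcribed, DNA-blocked target RNA library at 0.1 nM and active affinity-purified piRISC with one synthetic guide at 1 nM, with or without 500 nM GTSF1 partner protein, in HEPES–potassium acetate buffer at 33 °C for 0–8 or 0–960 min. Uncleaved targets were sequenced and normalised to depth and to weakly complementary targets, and three trials were pooled with k3 capped at 0.0001 min^-1. The pre-steady-state cleavage rate was estimated by a burst-and-steady-state fit.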", "values": [
      {"sequence": "GGAGACCUAUGUAUACAACCUACUACGUGA", "pre-steady-state target cleavage rate": "0.0238 ± 0.0053"},
      {"sequence": "GGAGACCUAUGAUAUCUACCUACUACCUGA", "pre-steady-state target cleavage rate": "< 0.0001"},
      {"sequence": "GGAGACCUUACUAUACAAGGUACUACCUCA", "pre-steady-state target cleavage rate": "0.0785 ± 0.0094"},
      {"sequence": "GGAGACCUAUGUUUACUACCUACUACCUCA", "pre-steady-state target cleavage rate": "0.00553 ± 0.0021"},
      {"sequence": "GGAGACCUAUGAUAAGCAACCUACUACCUCA", "pre-steady-state target cleavage rate": "0.00516 ± 0.0031"},
      {"sequence": "GGAGACCUUACUAUACUACCUACAACCUCA", "pre-steady-state target cleavage rate": "0.13 ± 0.011"},
      {"sequence": "GGAGACCUUACUAUACAACCUACAACCUGA", "pre-steady-state target cleavage rate": "0.0284 ± 0.0093"},
      {"sequence": "GGAGACGAUAGUAUACAAGCUACUACCUCA", "pre-steady-state target cleavage rate": "0.176 ± 0.016"},
      {"sequence": "GGAGACCUUACUAUUGAACCUACUACCUCA", "pre-steady-state target cleavage rate": "0.137 ± 0.013"},
      {"sequence": "GGAGACCUAUGAUAUGUACCAUCUACCUCA", "pre-steady-state target cleavage rate": "< 0.0001"},
      {"sequence": "GGAGACCAUACUAUAGAACCUACUACCACA", "pre-steady-state target cleavage rate": "0.0789 ± 0.021"},
      {"sequence": "GGAGACGAUACUUUACAACCUUCUACCUCA", "pre-steady-state target cleavage rate": "0.00805 ± 0.0018"},
      {"sequence": "GGAGACCUAACUAUACUACGUACUACCUCA", "pre-steady-state target cleavage rate": "0.0154 ± 0.0042"},
      {"sequence": "GGAGACCAUACUAUACAACCUUCAACCUCA", "pre-steady-state target cleavage rate": "0.0066 ± 0.0029"},
      {"sequence": "GGAGACCUAUGAUAACAAGCUACUACCUGA", "pre-steady-state target cleavage rate": "0.00722 ± 0.0035"},
      {"sequence": "GGAGACCUAUGAAUACUACCUACUACCUCA", "pre-steady-state target cleavage rate": "0.0049 ± 0.0017"},
      {"sequence": "GGAGAGGAUUGUAUACAACCUACUACCUCA", "pre-steady-state target cleavage rate": "0.103 ± 0.0085"},
      {"sequence": "GGAGACCUAACUAUCACAACCUACUACCUCA", "pre-steady-state target cleavage rate": "0.085 ± 0.025"},
      {"sequence": "GGAGACCUAUGAUUACAACCUAAUACCUCA", "pre-steady-state target cleavage rate": "0.00387 ± 0.0022"},
      {"sequence": "GGAGACCUAUGAUAACAACCUUCUACCUCA", "pre-steady-state target cleavage rate": "0.0024 ± 0.0021"},
      {"sequence": "GGAGACCUUACUAAAGAACCUACUACCUCA", "pre-steady-state target cleavage rate": "0.105 ± 0.011"},
      {"sequence": "GGAGACCUAUGAUAUGACCUACUACCUCA", "pre-steady-state target cleavage rate": "0.0053 ± 0.0031"},
      {"sequence": "GGAGACCUAUCUAUUACAACCUACUACCUCA", "pre-steady-state target cleavage rate": "0.0546 ± 0.0098"},
      {"sequence": "GGAGAGGAUACUAUACAACCUACAUGCUCA", "pre-steady-state target cleavage rate": "0.00576 ± 0.003"},
      {"sequence": "GGAGUGCAUACUAUAGAACCUACUACCUCA", "pre-steady-state target cleavage rate": "0.177 ± 0.013"},
      {"sequence": "GGAGACCUAUGAUAACAACCUACUAUCCUCA", "pre-steady-state target cleavage rate": "0.00426 ± 0.003"},
      {"sequence": "GGAGACCUAUGUAUACAACCUACUACCUUCA", "pre-steady-state target cleavage rate": "0.0648 ± 0.0099"},
      {"sequence": "GGAGACCUAUGUAUACAACCGUACUACCUCA", "pre-steady-state target cleavage rate": "0.00758 ± 0.0041"},
      {"sequence": "GGAGACCUAUGAUAACAACCUACGUACCUCA", "pre-steady-state target cleavage rate": "0.00286 ± 0.0027"},
      {"sequence": "GGAGACCAUACUAUAGAACCUACUUCCUCA", "pre-steady-state target cleavage rate": "0.0428 ± 0.013"},
      {"sequence": "GGAGUGGAUUCAAUACAACCUACUACCUCA", "pre-steady-state target cleavage rate": "0.142 ± 0.0076"},
      {"sequence": "GGAGACCUAUGAUAUGUUCCUACUACCUGA", "pre-steady-state target cleavage rate": "< 0.0001"},
      {"sequence": "GGAGACCUAUGUAUACAUCGUACUACCUCA", "pre-steady-state target cleavage rate": "0.00791 ± 0.003"},
      {"sequence": "GGAGACGUUACUAAACAACCUACUACCUCA", "pre-steady-state target cleavage rate": "0.153 ± 0.012"},
      {"sequence": "GGAGUGGAUACUAUUCAACCUACAACCUCA", "pre-steady-state target cleavage rate": "0.0706 ± 0.01"},
      {"sequence": "GGAGACCUAUGAUAUGUUCCUACAAGCUCA", "pre-steady-state target cleavage rate": "< 0.0001"},
      {"sequence": "GGAGACCUUUCUAUACAACCUACUACGUCA", "pre-steady-state target cleavage rate": "0.0394 ± 0.0068"},
      {"sequence": "GGAGACCUAUGUAUUCAACCUACUACGUCA", "pre-steady-state target cleavage rate": "0.00786 ± 0.0022"},
      {"sequence": "GGAGACCUAUGAUAUCAAGGAACUACCUCA", "pre-steady-state target cleavage rate": "< 0.0001"},
      {"sequence": "GGAGACCUAUGUAUACAACCUACUAGCUCA", "pre-steady-state target cleavage rate": "0.0155 ± 0.0035"}
    ]}
  ]
}
